Experimental data reported in the supplement of paper PMC10981050.
“And” between values parts separate entries of the source, which are not always exact repeats. Equal entries are not always repeated. Structures can show the parent of a compound that is named as a salt.

Tests used:
Assay in all cases: cell viability relative to vehicle control; higher = less cytotoxic
Settings in all cases: 10 µM
[1] = system: K562
Summary of the method: (§1)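 CRISPR-edited mutant clones and isogenic wild-type clones from four leukaemia lines were screened against Selleck bioactive, kinase and epigenetic probe libraries, with identity-inconsistent compounds excluded. Each compound was acoustically dispensed at a single 10 µM dose into 384-well plates holding 2000 cells in 50 µL medium per well. After 48 h the supernatant was removed and CellTiter-Glo luminescence was read. Viability was expressed as percent of the on-plate vehicle control and analysed in Genedata Screener.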

[2] = system: MARIMO
Summary of the method: as §1

[3] = system: MOLM14
Summary of the method: as §1

[4] = system: OCI-AML2
Summary of the method: as §1

Row | Structure (SMILES) | cell viability ([1]; SRSF2 genotype: SRSF2 P95H/wt) | cell viability ([1]; SRSF2 genotype: SRSF2 wt/wt) | cell viability ([2]; SRSF2 genotype: SRSF2 P95H/wt) | cell viability ([2]; SRSF2 genotype: SRSF2 wt/wt) | cell viability ([3]; SRSF2 genotype: SRSF2 P95H/wt) | cell viability ([3]; SRSF2 genotype: SRSF2 wt/wt) | cell viability ([4]; SRSF2 genotype: P95H/wt) | cell viability ([4]; SRSF2 genotype: wt/wt)
1 | COC(=O)[C@@]1(C)CC[C@]2(C(=O)O)CC[C@]3(C)C(=CC[C@@H]4[C@@]5(C)C[C@H](O)[C@H](O[C@@H]6OC[C@@H](O[C@@H]7O[C@H](CO)[C@@H](O)[C@H](O)[C@H]7O)[C@H](O)[C@H]6O)[C@@](C)(CO)[C@@H]5CC[C@]43C)[C@@H]2C1 [Esculentoside A] | 110% and 105% | 105% | 104% | 108% | 108% | 107% | 96.8% | 105%
2 | CN(C)CCCNC(=O)c1ccc(-c2cc(O)c3ncccc3c2)cc1 | 55% and 32.1% | 47.3% | 52.3% | 53% | 40.7% | 24.9% | 33% | 33.2%
3 | N#Cc1ccc(Oc2ccc3c(c2)COB3O)cc1 [Crisaborole (AN2728)] | 93.3% and 84% | 90.8% | 73.8% | 72.9% | 68.2% | 77.7% | 90% | 79.3%
4 | O=C(O)CC(O)(CC(=O)OCc1ccc(O[C@@H]2O[C@H](CO)[C@@H](O)[C@H](O)[C@H]2O)cc1)C(=O)OCc1ccc(O[C@@H]2O[C@H](CO)[C@@H](O)[C@H](O)[C@H]2O)cc1 (stereo not given in full) [Parishin B] | 106% and 105% | 109% | 103% | 98.4% | 113% | 105% | 99.6% | 100%
5 | CC(=O)CCC=C(C)CCC=C(C)CCC=C(C)CCC=C(C)C [Teprenone] | 94.5% and 91.8% | 92.9% | 80.2% | 95.6% | 86.8% | 96.5% | 77.7% | 84.9%
6 | CC(=O)O[C@]1(C)CC[C@@]23C[C@H]1C(C)(C)[C@@H]2CC[C@H]3C [Cedryl acetate] | 102% and 105% | 104% | 103% | 117% | 101% | 106% | 112% | 110%
7 | C=C(C)[C@@H]1CCC2=CC(=O)C[C@@H](C)[C@]2(C)C1 [Nootkatone] | 104% and 105% | 107% | 100% | 95.4% | 105% | 103% | 107% | 103%
8 | CC1OC(OC2C(OC3CC4(C)C(CC(O)C5C(C6(C)CCC(C(C)(C)O)O6)CCC54C)C4(C)CCC(O)C(C)(C)C34)OC(CO)C(O)C2O)C(O)C(O)C1O (stereo not given) [Pseudoginsenoside F11] | 107% and 104% | 111% | 107% | 103% | 113% | 108% | 103% | 98.4%
9 | CN(CCNCc1cn(Cc2ccc(Cl)cc2)nn1)CCNc1ccnc2cc(Cl)ccc12 | 2.31% and 5.3% | 6.48% | 28.8% | 34.4% | 2.79% | 0.55% | 0.39% | 0.68%
10 | CCCCCCCN(CC)CCCC(O)c1ccc(NS(C)(=O)=O)cc1 (stereo not given) [Ibutilide fumarate] | 87.6% and 106% | 93.2% | 91.6% | 107% | 97.9% | 103% | 97.9% | 96.4%
